Laboratory results taken from PubChem BioAssay (NCATS).
Values joined by “and” are separate entries in the source; they are usually repeats but may differ in a detail not shown here. Equal values may be shown once. Unmarked numbers belong to inactive results. Inconclusive results are not listed. Entries that show only a call come without a potency. Active and inactive are the calls of the source. Unless noted, the call rests on the fitted dose curve; in most records, active means well fitted curve in the direction sought with a large enough effect; inconclusive means small, poorly fitted or top-dose-only effect, or another doubt; inactive means no such curve, though single readings can be large; an effect the other way counts as inactive or inconclusive.

Key:
[1] = molecular target: Tumor necrosis factor (Homo sapiens) (UniProt P01375); test: qHTS assay to identify small molecules that stimulate Tumor Necrosis Factor-alpha (TNF-alpha) secretion (AID 651757; active means well fitted curve in the direction sought with a large enough effect in the signal ratio; the % refers to the signal ratio); conditions: Human cells, HTRF 665/615 ratio; series mostly up to 92.2 µM
Tumor necrosis factor (Homo sapiens), sequence (P01375 whole entry, looked up): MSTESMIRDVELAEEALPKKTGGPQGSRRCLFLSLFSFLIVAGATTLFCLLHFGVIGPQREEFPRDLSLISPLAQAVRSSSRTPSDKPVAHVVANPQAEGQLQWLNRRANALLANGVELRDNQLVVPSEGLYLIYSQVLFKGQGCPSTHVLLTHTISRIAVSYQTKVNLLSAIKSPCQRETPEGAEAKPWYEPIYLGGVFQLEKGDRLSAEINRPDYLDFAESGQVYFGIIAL
Outline: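 THP-1 cells, 3000/well; compound 17 hrs, 37 C; add cryptate/XL665 anti-TNF-alpha antibody pair; 3 hr RT; TR-FRET (HTRF) read of secreted TNF-alpha. Quantitative HTS format.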

[2] = qHTS assay to identify small molecules that stimulate interleukin-8 (IL-8) secretion (AID 651758; active means well fitted activation curve with a large enough effect in the signal ratio; the % refers to the signal ratio; further: potency means the concentration at half of the fitted maximal effect); conditions: HTRF ratio (665/615); series mostly up to 92.2 µM
Outline: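 Quantitative HTS in THP-1 monocytic cells at 2000 cells per well, with 16 hrs compound incubation at 37 C. IL-8 in the medium was then quantified by HTRF immunoassay, read after 1-3 hrs at room temperature.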

[3] = molecular target: Nuclear receptor ROR-gamma (Homo sapiens) (UniProt P51449); test: qHTS assay for small molecule antagonists of the retinoid-related orphan receptor gamma (ROR-gamma) signaling pathway (AID 651802); conditions: ROR-gamma antagonist cell reporter assay; series mostly up to 92.2 µM;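 further: CHO cells with doxycycline-induced ROR-gamma expression; luciferase reporter luminescence driven by ROR response element; nearly all actives have a fitted effect of over 60% in size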
Nuclear receptor ROR-gamma (Homo sapiens), sequence (P51449 whole entry, looked up): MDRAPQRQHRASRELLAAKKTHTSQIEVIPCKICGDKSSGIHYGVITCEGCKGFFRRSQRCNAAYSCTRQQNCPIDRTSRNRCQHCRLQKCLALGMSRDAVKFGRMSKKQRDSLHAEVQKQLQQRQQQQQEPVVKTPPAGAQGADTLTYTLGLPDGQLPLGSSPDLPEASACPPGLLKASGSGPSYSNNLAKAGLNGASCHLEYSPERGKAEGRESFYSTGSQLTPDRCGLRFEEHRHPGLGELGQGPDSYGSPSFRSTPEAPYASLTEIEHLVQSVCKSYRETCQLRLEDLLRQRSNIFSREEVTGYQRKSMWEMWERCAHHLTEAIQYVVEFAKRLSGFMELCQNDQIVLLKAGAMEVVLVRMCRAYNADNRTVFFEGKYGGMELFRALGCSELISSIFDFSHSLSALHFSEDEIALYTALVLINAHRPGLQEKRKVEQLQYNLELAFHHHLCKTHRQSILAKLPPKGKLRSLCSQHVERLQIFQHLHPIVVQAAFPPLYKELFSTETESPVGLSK
Outline: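 Luciferase read-out: ONE-Glo luminescence after 30 min at room temperature, following 16hr doxycycline induction at 37C, 5% CO2 of CHO cells with TET-inducible ROR and RORE-LUC reporter; decreased luminescence = reduced reporter activity.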

[4] = qHTS assay for small molecule disruptors of the mitochondrial membrane potential - 1 hr assay (AID 651754; calls by dose curve; further: nearly all actives have a fitted effect of over 35% in size; further: potency means the concentration at half of the fitted maximal effect); conditions: series mostly up to 92.2 µM
Outline: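 Read-out: dye fluorescence at 490 nm ex/535 nm em (monomers) and 540 nm ex/590 nm em (aggregates) in HepG2 cells. Compound exposure 1 hr at 37C, followed by 30 min dye loading.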

[5] = qHTS assay for small molecule disruptors of the mitochondrial membrane potential - 5 hr assay (AID 651755; calls by dose curve; further: nearly all actives have a fitted effect of over 40% in size; further: potency means the concentration at half of the fitted maximal effect); conditions: JC-1-type ratio dye; series mostly up to 92.2 µM
Outline: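 Seed HepG2 overnight, add compound, incubate 5 hr at 37C and 5% CO2, stain 30 min with Mito-MPS, then measure monomer (490/535 nm) and aggregate (540/590 nm) fluorescence.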

[6] = molecular target: Glucagon-like peptide 1 receptor (Homo sapiens) (UniProt P43220); test: qHTS of GLP-1 Receptor Agonists: LOPAC Validation (AID 624148); conditions: GLP-1R agonist cell assay; series mostly up to 46.1 µM;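 further: higher luminescence signal means agonism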
Glucagon-like peptide 1 receptor (Homo sapiens), sequence (P43220 whole entry, looked up): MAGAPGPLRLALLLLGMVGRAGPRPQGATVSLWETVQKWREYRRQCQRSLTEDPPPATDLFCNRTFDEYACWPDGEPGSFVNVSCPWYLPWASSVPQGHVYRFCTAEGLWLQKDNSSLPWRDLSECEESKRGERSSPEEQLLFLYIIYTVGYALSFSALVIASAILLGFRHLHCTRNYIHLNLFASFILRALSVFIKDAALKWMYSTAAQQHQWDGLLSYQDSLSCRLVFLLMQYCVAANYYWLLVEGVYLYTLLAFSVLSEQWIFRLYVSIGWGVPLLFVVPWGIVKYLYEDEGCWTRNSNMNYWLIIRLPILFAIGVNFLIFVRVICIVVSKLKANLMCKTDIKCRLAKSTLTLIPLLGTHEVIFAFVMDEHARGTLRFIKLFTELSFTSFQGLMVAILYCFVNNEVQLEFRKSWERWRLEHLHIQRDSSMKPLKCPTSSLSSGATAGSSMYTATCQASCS
Outline: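 HEK293 cells stably co-expressing a cAMP-responsive luciferase reporter and a hypersensitive GLP-1R were plated 12 h at 37 °C and exposed to compounds for 4-6 hr at 37 °C, 5% CO2. Luminescence was read 12 min after adding detection reagent.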

[7] = qHTS of Nrf2 Activators: LOPAC Validation (AID 624149); conditions: Nrf2/ARE reporter cell assay; series mostly up to 46.1 µM
Outline: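 AREc32_Fluc cells, 1000/well, OPTI-MEM + 5% FBS, o/n 37 deg C 5% CO2; compound pin-transfer, 24 hr 37 deg C; Steady-Glo 30 min RT, luminescence read.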

[8] = molecular target: Arylsulfatase A (Homo sapiens) (UniProt P15289); test: qHTS screen for enhancers of Arylsulfatase A (ASA1): LOPAC Validation Assay (AID 720538); conditions: ASA enzyme activity, LOPAC qHTS enhancer assay; series mostly up to 57.5 µM; further: potency means the concentration at half of the fitted maximal effect
Arylsulfatase A (Homo sapiens), sequence (P15289 whole entry, looked up): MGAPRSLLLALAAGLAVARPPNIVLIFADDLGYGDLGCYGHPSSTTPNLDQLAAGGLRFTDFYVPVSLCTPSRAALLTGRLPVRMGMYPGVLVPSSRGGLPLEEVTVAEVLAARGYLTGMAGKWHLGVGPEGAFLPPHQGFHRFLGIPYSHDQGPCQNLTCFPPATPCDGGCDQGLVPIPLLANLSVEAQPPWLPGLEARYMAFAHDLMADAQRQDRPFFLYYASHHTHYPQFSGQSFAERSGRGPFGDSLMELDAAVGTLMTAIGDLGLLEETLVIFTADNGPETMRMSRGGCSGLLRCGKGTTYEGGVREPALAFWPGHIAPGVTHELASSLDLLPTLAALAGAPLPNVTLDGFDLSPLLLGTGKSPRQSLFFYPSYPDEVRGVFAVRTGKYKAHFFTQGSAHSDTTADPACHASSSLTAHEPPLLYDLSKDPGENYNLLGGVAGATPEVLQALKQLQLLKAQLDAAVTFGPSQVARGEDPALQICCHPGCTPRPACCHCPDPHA
Outline: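 Cell-based enhancement test: residual ASA activity in SV40-transformed I179S patient fibroblasts is measured by pNCS turnover (0.5mM final, 14h, room temperature) following 48h compound incubation; higher fluorescence indicates activation.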

[9] = HTS Assay for Allosteric Antagonists of the Human D2 Dopamine Receptor: Hit Validation in HTRF (AID 624455); conditions: Cells stably expressing D1 dopamine receptor, inhibition mode; series mostly up to 46.1 µM
Outline: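 HTRF read-out; cells stably expressing D1 receptor; hits scored for inhibition of D1-mediated response. Primary screen: calcium flux, force-coupled inducible Hek293 Trex D2 line, antagonism vs EC80 dopamine.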

[10] = qHTS assay for small molecule activators of the nuclear factor-kappa B (NF-kB) signaling pathway (AID 651749; active means well fitted activation curve with a large enough effect in the signal ratio; the % refers to the signal ratio); conditions: NF-kB-bla ME-180 cells, beta-lactamase FRET ratio, 16 h; stronger effect = higher value
Outline: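 Beta-lactamase reporter expression, controlled by NF-kB response elements in ME-180 cells, was quantified fluorometrically via FRET disruption; cells at 2,000/well had been incubated with 23 nL test compound for 16 hr.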

[11] = qHTS assay for environmental chemicals that activate the Aryl hydrocarbon Receptor (AhR) signaling pathway (AID 651777); conditions: 1A2-DRE human hepatoma cells, luciferase, 24 h; activation: stronger effect = higher value; further: nearly all actives have a fitted effect of over 15% in size; further: potency means the concentration at half of the fitted maximal effect
Outline: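 Human hepatoma 1A2-DRE cells stably carrying a DRE/CYP1A2 promoter–luciferase reporter, 1,200 cells/well, exposed to compound 24 hr at 37 C. Luciferase read by One-Glo luminescence after 30 min at room temperature; increased signal marks AhR activation.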

[12] = molecular target: Peroxisome proliferator-activated receptor alpha (Homo sapiens) (UniProt Q07869); test: qHTS assay for small molecule agonists of the peroxisome proliferator-activated receptor alpha (PPARalpha) signaling pathway (AID 651778); conditions: PathHunter PPARalpha complementation, chemiluminescence, 6 h; stronger effect = higher value
Peroxisome proliferator-activated receptor alpha (Homo sapiens), sequence (Q07869 whole entry, looked up): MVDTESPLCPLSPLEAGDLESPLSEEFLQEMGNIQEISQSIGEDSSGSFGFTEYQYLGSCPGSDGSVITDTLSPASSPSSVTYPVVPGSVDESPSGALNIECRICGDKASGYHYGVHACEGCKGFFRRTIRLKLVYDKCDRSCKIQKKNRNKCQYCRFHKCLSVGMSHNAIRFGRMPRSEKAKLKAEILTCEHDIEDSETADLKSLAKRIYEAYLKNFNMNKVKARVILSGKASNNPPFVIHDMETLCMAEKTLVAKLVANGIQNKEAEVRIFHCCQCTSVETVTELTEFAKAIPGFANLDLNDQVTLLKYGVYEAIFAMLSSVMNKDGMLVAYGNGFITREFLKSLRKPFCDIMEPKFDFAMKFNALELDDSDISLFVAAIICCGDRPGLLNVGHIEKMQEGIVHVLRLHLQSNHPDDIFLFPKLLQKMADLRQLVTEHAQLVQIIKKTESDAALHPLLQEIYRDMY
Outline: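 Cells plated at 2,000/well and held overnight at 37 C, 5% CO2, then compound added by pin tool for 6 hr; after PathHunter detection reagent and 60 min at room temperature, chemiluminescence from enzyme complementation was read.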

[13] = qHTS assay for small molecule activators of the p53 signaling pathway (AID 651743; active means well fitted activation curve with a large enough effect in the signal ratio, not every such curve was filed as active; the % refers to the signal ratio); conditions: HCT-116 p53RE-bla, beta-lactamase FRET ratio, 16 h; activation: stronger effect = higher value
Outline: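 Here HCT-116 cells with an integrated p53-responsive beta-lactamase gene were incubated with compounds (16 hours, 37 C) after a 5-hour plating period; beta-lactamase activity was detected as fluorescence intensity via B/G FRET substrate.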

[14] = molecular target: Tyrosine-protein kinase Yes (Homo sapiens) (UniProt P07947); test: qHTS for small molecule inhibitors of Yes1 kinase: Primary Screen (AID 686947); conditions: Yes1 kinase biochemical qHTS inhibition; series mostly up to 76.9 µM; further: potency means the concentration at half of the fitted maximal effect; nearly all actives have a fitted effect of over 60% in size
Tyrosine-protein kinase Yes (Homo sapiens), sequence (P07947 whole entry, looked up): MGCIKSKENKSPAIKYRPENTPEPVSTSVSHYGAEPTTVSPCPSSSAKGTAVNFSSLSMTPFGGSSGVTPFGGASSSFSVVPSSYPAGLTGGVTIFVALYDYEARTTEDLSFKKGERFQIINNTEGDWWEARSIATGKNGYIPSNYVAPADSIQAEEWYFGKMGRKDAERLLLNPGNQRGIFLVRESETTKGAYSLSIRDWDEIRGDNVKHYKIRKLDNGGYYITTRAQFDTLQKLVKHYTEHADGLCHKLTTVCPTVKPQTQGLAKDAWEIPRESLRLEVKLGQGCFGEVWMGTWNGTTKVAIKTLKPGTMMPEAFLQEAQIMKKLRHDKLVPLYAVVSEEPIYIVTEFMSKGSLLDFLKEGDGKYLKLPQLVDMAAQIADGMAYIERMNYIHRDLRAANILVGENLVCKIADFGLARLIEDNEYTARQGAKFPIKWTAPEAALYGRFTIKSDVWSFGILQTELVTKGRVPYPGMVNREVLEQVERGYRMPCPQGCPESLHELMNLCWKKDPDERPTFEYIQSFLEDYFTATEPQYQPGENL
Outline: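 In this qHTS format, inhibition is expressed relative to DMSO controls with enzyme (maximum) and without enzyme (minimum). The 60 min room-temperature reaction uses 0.1 mM ATP, with ADP detected by luminescence.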

[15] = qHTS for small molecule inhibitors of Yes1 kinase: Counter Assay (AID 686950); conditions: series mostly up to 76.9 µM;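 further: no kinase present so only ADP-Glo detection of a fixed ADP amount is tested; luminescence from ADP-Glo reporting ADP in a fixed ATP and ADP mixture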
Outline: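 Measuring interference with ADP-Glo, the assay ran 60 min at room temperature on an ATP/ADP mix lacking enzyme. Values were normalized to ATP-plus-ADP (maximum) and ATP-only (minimum) DMSO controls.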

O=c1[nH]c(=O)n([C@H]2C[C@H](O)[C@@H](CO)O2)cc1Br
outcome [1]: inactive
Potency [2]: 53.1 µM (active)

Nc1nc(N)c2nc(-c3ccccc3)c(N)nc2n1
Potency [3]: inactive

CCCCNC(=O)NS(=O)(=O)c1ccc(C)cc1
Potency [4]: inactive
Potency [5]: inactive

COC(=O)[C@H]1[C@H]2C[C@@H]3c4[nH]c5cc(OC)ccc5c4CCN3C[C@H]2C[C@@H](OC(=O)c2cc(OC)c(OC)c(OC)c2)[C@@H]1OC
Potency [4]: 21.1 µM (active)
Potency [5]: 26.6 µM (active)

COc1ccc(CN(CCN(C)C)c2ccccn2)cc1
Potency [2]: inactive

CCN(CC)CCOCCOC(=O)C1(c2ccccc2)CCCC1
outcome [6]: inactive
outcome [7]: inactive
Potency [8]: inactive

CCCC(C(=O)OCCN(CC)CC)(c1ccccc1)c1ccccc1
outcome [6]: inactive
outcome [7]: inactive
Potency [8]: inactive

C[C@H](CS)C(=O)N1CCC[C@H]1C(=O)O
outcome [7]: inactive
Potency [9]: inactive

CCOC(=O)C1=C(C)NC(C)=C(C(=O)OC)C1c1cccc(Cl)c1Cl (centres undefined)
outcome [6]: inactive
outcome [7]: inactive
Potency [8]: inactive

COc1cc2c(cc1OC)-c1cc(=Nc3c(C)cc(C)cc3C)n(C)c(=O)n1CC2
outcome [7]: inactive
Potency [9]: inactive

CCCCOCCOCCOCc1cc2c(cc1CCC)OCO2
activation [10]: -2.78% and 0.8%
Potency [4]: inactive
Potency [5]: inactive
outcome [1]: inactive
activation [11]: 5.54% and 1.27%
max response [12]: -0.481% and -4.29%

NC(=Nc1ccccc1)Nc1ccccc1
activation [13]: -3.94% and -5.84%
outcome [1]: inactive
Potency [2]: inactive
Potency [11]: 12.6 µM (active)
max response [12]: -2.99% and 6.68%
Potency [3]: inactive

C[n+]1cc2c3c(ccc2c2ccc4cc5c(cc4c21)OCO5)OCO3
outcome [6]: inactive
outcome [7]: inactive
Potency [8]: inactive

COc1cc(Cc2cnc(N)nc2N)cc(OC)c1OC
outcome [6]: inactive
Potency [9]: inactive
activation [13]: -2.04%
Potency [4]: inactive
Potency [5]: inactive
outcome [1]: inactive
activation [11]: -1.14%
max response [12]: -3.22%
Potency [8]: inactive

CNCCCN1c2ccccc2CCc2ccccc21
outcome [6]: inactive
Potency [9]: inactive
Potency [8]: 21.3 µM (active)

COC(=O)C1=C(C)NC(C)=C(C(=O)OCCN(C)Cc2ccccc2)C1c1cccc([N+](=O)[O-])c1 (centres undefined)
outcome [6]: inactive
Potency [9]: inactive
Potency [8]: inactive

CC(C)(C)c1ccc(C(=O)CCCN2CCC(OC(c3ccccc3)c3ccccc3)CC2)cc1
outcome [6]: inactive
outcome [7]: inactive
Potency [8]: inactive

NC(=O)c1cn(Cc2c(F)cccc2F)nn1
outcome [6]: inactive
outcome [7]: inactive
Potency [8]: inactive

CNCCC(Oc1ccccc1OC)c1ccccc1 (centres undefined)
outcome [6]: inactive
outcome [7]: inactive
Potency [8]: inactive

CC(C(=O)O)c1ccc(CC2CCCC2=O)cc1 (centres undefined)
outcome [6]: inactive
outcome [7]: inactive
Potency [8]: inactive

Cc1cc(C)c(/C=C2\C(=O)Nc3ccccc32)[nH]1
outcome [7]: inactive
Potency [9]: inactive
Potency [14]: 1.37 µM (active)
outcome [15]: inactive
Potency [8]: inactive

CC(C)NCC(O)c1cc(O)cc(O)c1 (centres undefined)
outcome [7]: inactive
Potency [9]: inactive
Potency [8]: inactive

N[C@@H](COP(=O)(O)O)C(=O)O
outcome [6]: inactive
outcome [7]: inactive
Potency [8]: inactive

Cc1nc2ccccn2c(=O)c1CCN1CCC(C(=O)c2ccc(F)cc2)CC1
outcome [6]: inactive
outcome [7]: inactive
Potency [8]: 19 µM (active)

CC(N=C(NC#N)Nc1ccncc1)C(C)(C)C (centres undefined)
outcome [6]: inactive
outcome [7]: inactive
Potency [8]: inactive

CC(C)(C)NCC(O)c1cc(O)cc(O)c1 (centres undefined)
outcome [7]: inactive
Potency [9]: inactive
Potency [8]: inactive

OCCN1CCN(CC/C=C2/c3ccccc3Sc3ccc(C(F)(F)F)cc32)CC1
outcome [7]: inactive
Potency [9]: inactive

Cc1ccc(/C(=C\CN2CCCC2)c2ccccn2)cc1
outcome [6]: inactive
Potency [8]: inactive

COC(=O)[C@@H](N)Cc1ccc(O)c(O)c1
outcome [6]: inactive
outcome [7]: inactive
Potency [8]: 33.8 µM (active)

OCCN1CCN(CCCN2c3ccccc3C=Cc3ccccc32)CC1
outcome [6]: inactive
outcome [7]: inactive
Potency [8]: inactive

Cc1nc2sccn2c(=O)c1CCN1CCC(=C(c2ccc(F)cc2)c2ccc(F)cc2)CC1
outcome [6]: inactive
outcome [7]: inactive
Potency [8]: inactive

CCC(=O)c1ccc2c(c1)N(CCCN(C)C)c1ccccc1S2
outcome [6]: inactive
outcome [7]: inactive
Potency [8]: inactive

NS(=O)(=O)c1cc2c(cc1Cl)NC(C1CC3C=CC1C3)NS2(=O)=O (centres undefined)
outcome [6]: inactive
outcome [7]: inactive
Potency [8]: inactive

CN/C(=C\[N+](=O)[O-])NCCSCc1ccc(CN(C)C)o1
outcome [6]: inactive
Potency [8]: inactive

CCCCNc1ccc(C(=O)OCCN(C)C)cc1
outcome [6]: inactive
outcome [7]: inactive
Potency [8]: inactive

Nc1c2c(nc3ccccc13)CCCC2O (centres undefined)
outcome [6]: inactive
outcome [7]: inactive
Potency [8]: inactive

CC1=C(C)C(=O)C(CCCCC#CCCCC#CCO)=C(C)C1=O
outcome [6]: inactive
Potency [9]: inactive
Potency [8]: inactive

CCn1nc(C(=O)O)c(=O)c2cc3c(cc21)OCO3
outcome [6]: inactive
Potency [9]: inactive
Potency [8]: inactive

CCCN1C[C@H](CSC)C[C@@H]2c3cccc4[nH]cc(c34)C[C@H]21
outcome [6]: inactive
outcome [7]: inactive
Potency [8]: inactive

Cc1nc2c([nH]1)c(=O)n(C)c(=O)n2Cc1ccco1
outcome [7]: inactive
Potency [8]: inactive

COc1ccc([C@@H]2Sc3ccccc3N(CCN(C)C)C(=O)[C@@H]2OC(C)=O)cc1
outcome [6]: inactive
outcome [7]: inactive
Potency [8]: inactive
